# Experimental data reported in PubChem BioAssay (NCATS).
# “And” between values parts separate entries of the source, which are not always exact repeats. Equal entries are not always repeated. Inconclusive results are not listed. Entries that show only a call come without a potency. The source made the active and inactive calls. Unless noted, calls follow the shape of the full dose curve.
# Columns and labels:
# [1] = target: Thyroid hormone receptor beta (Homo sapiens) (UniProt P10828); assay: qHTS assay for small molecule agonists of thyroid hormone receptor beta signaling (AID 588545); details: TR-UAS-bla GripTite HEK 293, beta-lactamase ratio, agonist mode, 18 h, percent of T3 response, DMSO as zero; series mostly up to 76.7 µM
# How it was run: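 Compounds were tested as agonists in TR-UAS-bla-GripTite HEK 293 cells. After 18 hrs at 37 C, CCF4 substrate was added and fluorescence read after 2 hrs at room temperature.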
# [2] = target: Peroxisome proliferator-activated receptor delta (Homo sapiens) (UniProt Q03181); assay: qHTS assay for small molecule antagonists of peroxisome proliferator-activated receptor delta signaling (AID 588535; active = well fitted inhibition curve with a large enough effect in the signal ratio, with a control signal flat, not every such curve was filed as active; the % refers to the signal ratio); details: HEK293T PPARd-UAS-bla, beta-lactamase FRET ratio, 18 h; series mostly up to 76.7 µM
# How it was run: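 Reporter: UAS-bla under PPAR-delta response element, HEK293T host. Medium: 2% charcoal/dextran FBS. Dosing: titration, 18 hrs, 37 C. Detection: CCF4, 2 hrs RT, 405 ex/460 and 530 em.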
# [3] = target: Peroxisome proliferator-activated receptor gamma (Homo sapiens) (UniProt P37231); assay: qHTS assay for small molecule agonists of peroxisome proliferator-activated receptor gamma signaling (AID 588536; active = well fitted curve in the direction sought with a large enough effect in the signal ratio, with a control signal flat, not every such curve was filed as active; the % refers to the signal ratio); details: HEK293 PPARg-UAS-bla, beta-lactamase ratio, 16 h, percent of rosiglitazone response, DMSO as zero; series mostly up to 76.7 µM
# How it was run: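 PPAR-gamma-UAS-bla HEK293 cells in medium with 1% charcoal/dextran-treated FBS were exposed to compounds for 16 h at 37 C. Beta-lactamase activity was read with CCF4 substrate (405 nm excitation, 460/530 nm emission).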
# [4] = target: Peroxisome proliferator-activated receptor gamma (Homo sapiens) (UniProt P37231); assay: qHTS assay for small molecule antagonists of peroxisome proliferator-activated receptor gamma signaling (AID 588537; active = well fitted inhibition curve with a large enough effect in the signal ratio, with a control signal flat, not every such curve was filed as active; the % refers to the signal ratio; also: potency is read from the fitted curve at half-maximal effect); details: HEK293 PPARg-UAS-bla, beta-lactamase ratio, antagonist mode; series mostly up to 76.8 µM
# How it was run: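 We seeded GeneBLAzer HEK293 reporter cells at 3000 per well, allowed 6-6.5 h attachment at 37 C, then co-treated with test compound titrations and 50 nM rosiglitazone overnight (16 h). Inhibition was quantified from 460/530 nm emission ratios.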
# [5] = target: Vitamin D3 receptor (Homo sapiens) (UniProt P11473); assay: qHTS assay for small molecule antagonists of vitamin D receptor signaling (AID 588541); details: HEK293T VDR-UAS-bla, beta-lactamase ratio, antagonist mode; series mostly up to 76.7 µM;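 also: receptor activated by calcitriol during compound treatment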
# How it was run: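 VDR-UAS-bla HEK293T cells (2000/well, 2% charcoal-stripped FBS) were treated with titrated compounds plus 1-alpha,25-dihydroxyvitamin D3 (50 nM or 3 nM final) for 16 h at 37 C. CCF4 beta-lactamase fluorescence was read; Hill fits gave IC50.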
# [6] = target: Vitamin D3 receptor (Homo sapiens) (UniProt P11473); assay: qHTS assay for small molecule agonists of vitamin D receptor signaling (AID 588543); details: HEK293T VDR-UAS-bla, beta-lactamase ratio, 16 h; series mostly up to 76.8 µM
# How it was run: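 Measured: β-lactamase reporter activity (CCF4, 405 nm excitation, 460/530 nm emission) in HEK293T VDR-UAS-bla cells after 16 h compound exposure at 37 °C. Normalization against 50 nM 1α,25-dihydroxyvitamin D3 and DMSO; Hill-fit EC50.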
# [7] = qHTS assay for small molecule agonists of retinoid X receptor alpha signaling (AID 588544); details: HEK293T RXRa-UAS-bla, beta-lactamase reporter, 18 h; 530 nm emission
# [8] = target: Retinoic acid receptor RXR-alpha (Homo sapiens) (UniProt P19793); assay: as above; details: HEK293T RXRa-UAS-bla, beta-lactamase reporter, 18 h; series mostly up to 76.7 µM
# [9] = qHTS assay for small molecule antagonists of retinoid X receptor alpha signaling (AID 588546; active = well fitted inhibition curve with a large enough effect in the signal ratio, with a control signal flat, not every such curve was filed as active; the % refers to the signal ratio; also: potency is read from the fitted curve at half-maximal effect;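 as to max response: cells stimulated with 9-cis-retinoic acid as agonist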); details: HEK293T RXRa-UAS-bla, beta-lactamase ratio, antagonist mode; measured here: W530 green channel, cytotoxicity proxy
# How it was run: (§1)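 Beta-lactamase reporter inhibition, read as CCF4 fluorescence ratio (ex 405, em 460/530 nm) after 2 h at RT. HEK293T UAS-bla cells, 2500/well, were stimulated with 9-cis-RA at 500 or 100 nM final alongside test compound for 18 h at 37 C.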
# [10] = target: Retinoic acid receptor RXR-alpha (Homo sapiens) (UniProt P19793); assay: as above; details: HEK293T RXRa-UAS-bla, beta-lactamase ratio, antagonist mode
# How it was run: as §1
# Chain of Thyroid hormone receptor beta (Homo sapiens) (P10828 whole entry, looked up): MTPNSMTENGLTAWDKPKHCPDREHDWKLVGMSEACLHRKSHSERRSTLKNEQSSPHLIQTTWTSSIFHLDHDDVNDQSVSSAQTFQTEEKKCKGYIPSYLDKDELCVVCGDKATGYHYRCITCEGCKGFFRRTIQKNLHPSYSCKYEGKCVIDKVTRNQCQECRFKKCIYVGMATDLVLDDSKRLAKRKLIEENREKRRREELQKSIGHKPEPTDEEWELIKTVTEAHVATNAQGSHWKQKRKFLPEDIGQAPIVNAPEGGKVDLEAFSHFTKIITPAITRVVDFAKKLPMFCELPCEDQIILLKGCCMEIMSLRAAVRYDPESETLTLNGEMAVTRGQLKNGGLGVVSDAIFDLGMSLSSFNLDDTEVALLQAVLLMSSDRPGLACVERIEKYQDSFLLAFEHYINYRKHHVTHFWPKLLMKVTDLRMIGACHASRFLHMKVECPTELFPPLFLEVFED
# Chain of Retinoic acid receptor RXR-alpha (Homo sapiens) (P19793 whole entry, looked up): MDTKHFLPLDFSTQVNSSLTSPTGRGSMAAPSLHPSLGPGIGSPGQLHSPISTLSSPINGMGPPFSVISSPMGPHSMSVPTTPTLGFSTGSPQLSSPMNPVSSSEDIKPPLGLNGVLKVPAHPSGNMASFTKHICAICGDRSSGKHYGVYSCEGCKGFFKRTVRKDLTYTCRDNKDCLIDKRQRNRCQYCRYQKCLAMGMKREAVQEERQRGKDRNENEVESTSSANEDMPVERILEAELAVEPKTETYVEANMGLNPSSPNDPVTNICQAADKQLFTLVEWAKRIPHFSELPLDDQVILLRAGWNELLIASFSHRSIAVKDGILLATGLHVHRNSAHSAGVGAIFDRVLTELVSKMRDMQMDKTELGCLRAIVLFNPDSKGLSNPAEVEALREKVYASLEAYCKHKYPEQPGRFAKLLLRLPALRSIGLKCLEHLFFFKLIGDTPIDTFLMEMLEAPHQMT
# Chain of Peroxisome proliferator-activated receptor delta (Homo sapiens) (Q03181 whole entry, looked up): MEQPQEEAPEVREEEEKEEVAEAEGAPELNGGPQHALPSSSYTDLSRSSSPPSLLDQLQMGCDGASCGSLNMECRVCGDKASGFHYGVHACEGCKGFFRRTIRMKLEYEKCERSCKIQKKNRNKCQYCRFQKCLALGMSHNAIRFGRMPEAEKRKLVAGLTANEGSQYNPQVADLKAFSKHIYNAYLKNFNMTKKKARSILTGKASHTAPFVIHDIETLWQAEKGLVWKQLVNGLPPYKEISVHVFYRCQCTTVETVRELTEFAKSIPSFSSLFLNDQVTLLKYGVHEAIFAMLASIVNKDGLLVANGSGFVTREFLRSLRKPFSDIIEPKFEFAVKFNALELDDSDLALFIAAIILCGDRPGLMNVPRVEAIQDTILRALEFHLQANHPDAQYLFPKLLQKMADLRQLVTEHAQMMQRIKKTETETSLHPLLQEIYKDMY
# Chain of Vitamin D3 receptor (Homo sapiens) (P11473 whole entry, looked up): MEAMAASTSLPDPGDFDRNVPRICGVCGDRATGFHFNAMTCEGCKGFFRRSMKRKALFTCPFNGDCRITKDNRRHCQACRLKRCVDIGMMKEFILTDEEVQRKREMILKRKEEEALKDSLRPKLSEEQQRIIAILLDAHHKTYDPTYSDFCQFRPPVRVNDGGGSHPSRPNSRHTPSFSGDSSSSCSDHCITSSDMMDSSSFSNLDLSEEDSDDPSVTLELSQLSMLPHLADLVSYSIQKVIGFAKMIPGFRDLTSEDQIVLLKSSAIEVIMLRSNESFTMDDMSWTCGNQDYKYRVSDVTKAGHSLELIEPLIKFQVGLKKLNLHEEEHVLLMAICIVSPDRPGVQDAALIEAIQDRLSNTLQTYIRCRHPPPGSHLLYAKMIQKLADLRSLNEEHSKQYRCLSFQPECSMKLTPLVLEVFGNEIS
# Chain of Peroxisome proliferator-activated receptor gamma (Homo sapiens) (P37231 whole entry, looked up): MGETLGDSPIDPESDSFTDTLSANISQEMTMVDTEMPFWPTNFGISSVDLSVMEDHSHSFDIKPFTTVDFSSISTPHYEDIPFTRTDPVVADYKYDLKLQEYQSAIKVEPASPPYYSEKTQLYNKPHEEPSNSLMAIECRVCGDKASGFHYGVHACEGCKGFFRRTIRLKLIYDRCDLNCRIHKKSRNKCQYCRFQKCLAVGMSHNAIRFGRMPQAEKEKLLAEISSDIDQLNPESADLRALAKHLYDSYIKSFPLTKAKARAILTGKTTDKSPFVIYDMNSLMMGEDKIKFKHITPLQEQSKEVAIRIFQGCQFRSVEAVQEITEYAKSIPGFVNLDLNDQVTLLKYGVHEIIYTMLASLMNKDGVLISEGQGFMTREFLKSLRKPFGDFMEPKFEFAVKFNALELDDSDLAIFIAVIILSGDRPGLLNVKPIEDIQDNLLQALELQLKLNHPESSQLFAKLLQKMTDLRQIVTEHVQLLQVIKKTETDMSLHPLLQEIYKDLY
SMILES,outcome [1],outcome [2],outcome [3],Potency [4],outcome [5],outcome [6],max response [7],outcome [8],max response [9],max response [10],Potency [10]
CC#C[C@]1(O)CC[C@H]2[C@@H]3CCC4=CC(=O)CCC4=C3[C@@H](c3ccc(N(C)C)cc3)C[C@@]21C,inactive,–,–,–,–,–,–,–,–,–,–
CCOC(=O)C(C)(C)Oc1ccc(Cl)cc1,inactive,inactive,inactive,inactive,inactive,inactive,-9.24%,inactive,-5.41%,3.43% (inactive),–
NCCS(=O)(=O)O,inactive,–,inactive,inactive,inactive,inactive,-14.9%,inactive,-6.13%,-0.744% (inactive),–
Cn1cnc2c1c(=O)[nH]c(=O)n2C,inactive,inactive,inactive,inactive,inactive,inactive,–,–,-0.801%,-5.33% (inactive),–
CCC1(c2ccccc2)C(=O)NCNC1=O,inactive,–,inactive,inactive,inactive,inactive,-2.48% and -11.6%,inactive,-5.6% and -16.4%,16.1% (inactive) and -15.5% (inactive),–
Cn1c(=O)c2c(ncn2C)n(C)c1=O,–,–,inactive,inactive,–,–,-3.75% and 14.5%,inactive,0.479% and 2.47%,-0.557% (inactive) and -14.2% (inactive),–
N[C@@H](Cc1c[nH]c2ccc(O)cc12)C(=O)O,–,inactive,inactive,inactive,inactive,inactive,-7.77%,inactive,1.87%,3.1% (inactive),–
O=c1[nH]cc(F)c(=O)[nH]1,–,–,–,–,inactive,inactive,-12.4%,inactive,-11.8%,17.9% (inactive),–
O=C(CCCN1CCC(O)(c2ccc(Cl)cc2)CC1)c1ccc(F)cc1,inactive,–,inactive,inactive,–,–,-1.31%,inactive,6.93%,-32.4% (inactive),–
COc1ccc2[nH]cc(CCNC(C)=O)c2c1,inactive,inactive,inactive,inactive,inactive,inactive,4.26% and -2.38% and 20.7%,inactive,15.5% and 6.29% and -2.26%,0.955% (inactive) and -6.07% (inactive) and -2.21% (inactive),–
Cc1cn([C@H]2C=C[C@@H](CO)O2)c(=O)[nH]c1=O,inactive,inactive,inactive,inactive,inactive,inactive,-12.5% and -2.44% and -13%,inactive,-1.05% and 0.328% and -3.51%,0.606% (inactive) and 10% (inactive) and 8.08% (inactive),–
CC(COc1ccccc1)N(CCCl)Cc1ccccc1 (centres undefined),inactive,–,inactive,–,inactive,inactive,23% and 19%,inactive,9.59% and -12.9%,13.6% (inactive) and -11.7% (inactive),–
CC(C)Cc1ccc(C(C)C(=O)O)cc1 (centres undefined),inactive,inactive,inactive,inactive,–,–,27.4%,inactive,4.68%,-17.6% (inactive),–
C[C@](N)(Cc1ccc(O)c(O)c1)C(=O)O,inactive,inactive,inactive,inactive,inactive,inactive,-1.09%,inactive,-16.7%,-26.4% (inactive),–
CC(C)C(=O)Nc1ccc([N+](=O)[O-])c(C(F)(F)F)c1,inactive,–,inactive,inactive,–,–,–,–,2.09% and 2.52%,-17.5% (inactive) and 1.97% (inactive),–
Cn1c(=O)c2[nH]cnc2n(C)c1=O,inactive,–,inactive,–,–,–,-12.6%,inactive,-3.21%,-6.35% (inactive),–
O=C(c1ccc(OCCN2CCCCC2)cc1)c1c(-c2ccc(O)cc2)sc2cc(O)ccc12,–,–,–,39.8 µM (active),–,inactive,–,–,-24.2%,–,25.1 µM (active)
Cc1cn([C@H]2C[C@H](N=[N+]=[N-])[C@@H](CO)O2)c(=O)[nH]c1=O,inactive,inactive,inactive,inactive,inactive,inactive,27.7% and 12.8%,inactive,15.5% and -2.05%,5.84% (inactive) and -2.64% (inactive),–
CN(Cc1cnc2nc(N)nc(N)c2n1)c1ccc(C(=O)N[C@@H](CCC(=O)O)C(=O)O)cc1,inactive,–,–,0.447 µM (active),–,–,–,–,–,–,–
COc1cc2c(c(OC)c1OC)-c1ccc(OC)c(=O)cc1[C@@H](NC(C)=O)CC2,inactive,–,–,–,–,inactive,–,–,–,–,–
Nc1ccn([C@H]2CC[C@@H](CO)O2)c(=O)n1,inactive,inactive,inactive,inactive,–,–,-7.85% and -11%,inactive,-1.8% and -6%,-7.58% (inactive) and 1.21% (inactive),–
Nc1c2c(nc3ccccc13)CCCC2,inactive,–,inactive,–,–,–,–,–,12.8%,-6.99% (inactive),–
CC(C)NCC(O)c1ccc(O)c(O)c1 (centres undefined),inactive,inactive,inactive,inactive,inactive,inactive,-7.52% and -0.93%,inactive,-15.7% and 0.88%,-2.1% (inactive) and -5.01% (inactive),–
CC(C)(Oc1ccc(C2CC2(Cl)Cl)cc1)C(=O)O (centres undefined),inactive,inactive,–,inactive,inactive,inactive,–,–,3.34%,-27.6% (inactive),–
COc1ccc2c(c1)c(CC(=O)O)c(C)n2C(=O)c1ccc(Cl)cc1,inactive,–,–,–,–,–,–,–,–,–,–
O=c1c(-c2ccc(O)cc2)coc2cc(O)cc(O)c12,inactive,–,–,–,inactive,inactive,–,–,18.6%,–,35.5 µM (active)
Clc1ccc(C(c2ccccc2Cl)C(Cl)Cl)cc1 (centres undefined),inactive,inactive,–,–,–,–,–,–,–,–,–
O=C(Nc1ccc([N+](=O)[O-])cc1Cl)c1cc(Cl)ccc1O,inactive,–,–,–,–,–,–,–,3.51%,–,2.51 µM (active)
NS(=O)(=O)c1cc2c(cc1Cl)NCNS2(=O)=O,inactive,–,inactive,inactive,inactive,inactive,1.78% and -10.2%,inactive,-4.08% and -3.49%,11.3% (inactive) and 4.53% (inactive),–
